# Laboratory results reported in ChEMBL document CHEMBL4513146, “CO-ADD screening of Karazin Kharkiv National University (Ukraine) compounds”.
# Results with a measured potency or affinity are listed apart.
# System: Cryptococcus neoformans
# Conditions: Concentration 32 ug.mL-1; ASSAY_TEST Inhibition of Fungal Growth; detection method Resazurin; Absorption (OD600-OD570); plate type 384well; NBS; CORNING #3640
row,SMILES,Inhibition [%]
1,CC(C)c1nnc2c(=O)n(CC(=O)Nc3ccc(F)cc3F)c3ccccc3n12,-23.4
2,COc1cccc(Oc2nccn3c(=O)n(CC(=O)Nc4cc(C)c(Cl)cc4OC)nc23)c1,-7.05
3,Cc1cc(C)cc(Nc2nc(C)cc3nn(CC(=O)Nc4cccc(Cl)c4)c(=O)n23)c1,-8.23
4,COc1ccccc1-n1ccn2c(SCC(=O)Nc3ccc4c(c3)OCO4)nnc2c1=O,-4.47
5,COC(=O)c1ccc(NC(=O)Cn2c(=O)c3nnc(C(C)C)n3c3ccccc32)cc1,-26.77
6,COC(=O)c1ccccc1NC(=O)CSc1nc2ccccc2n2c(C(C)C)nnc12,-7.61
7,Cc1cccc(CSc2nnc3c(=O)n(-c4ccc(Br)cc4)ccn23)c1,-6.53
8,Cc1cc(C)cc(N(Cc2cccc(Cl)c2)S(=O)(=O)c2cccn3cnnc23)c1,-7.68
9,COc1ccccc1-n1ccn2c(SCC(=O)Nc3ccc(F)cc3F)nnc2c1=O,-9.49
10,O=C(Cn1nc2c(N3CCOCC3)nccn2c1=O)N1CCN(c2ccccc2F)CC1,-5.23
11,COc1cccc(-n2ccn3c(SCC(=O)Nc4ccc(Br)cc4)nnc3c2=O)c1,-9.82
12,O=c1c2sccc2n2c(=O)n(Cc3ccc(Cl)cc3)nc2n1Cc1cccs1,-17.8
13,Cc1ccc(Oc2nccn3c(=O)n(CC(=O)Nc4cccc(Cl)c4)nc23)cc1,-14.56
14,CCOc1ccc(-n2ccn3c(SCC(=O)Nc4ccc(C)cc4)nnc3c2=O)cc1,-19.05
15,O=c1n(Cc2cccc(C(F)(F)F)c2)nc2c(S(=O)(=O)N3CCCC3)cccn12,-8.52
16,O=C(CSc1nnc2c(=O)n(-c3ccccc3)ccn12)Nc1ccc(F)cc1,-7.32
17,Cc1ccc2c(c1)N(C(=O)Cn1nc3ccc(S(=O)(=O)C(C)(C)C)nn3c1=O)CCO2,-14.77
18,O=C(CCc1nnc2c3cc(-c4ccccc4)nn3ccn12)N1CCN(C(=O)c2ccco2)CC1,-4.62
19,COc1ccc(NC(=O)Cn2nc3c(N4CCOCC4)nccn3c2=O)c(OC)c1,-16.42
20,COc1ccc(NC(=O)CSc2nc3ccccc3n3cnnc23)cc1OC,-35.7

row,SMILES,Inhibition [%]
1,Cc1nnc2c(SCC(=O)Nc3ccc(F)cc3F)nc3ccccc3n12,-22.98
2,Cc1cc2nn(CC(=O)Nc3cccc(F)c3)c(=O)n2c(Nc2ccc(F)c(C)c2)n1,-7
3,Cc1ccc(C)c(Cn2nc3n(CC(C)C)c(=O)c4sccc4n3c2=O)c1,-8.63
4,COc1ccc(NC(=O)CSc2nnc3ccc(C(=O)Nc4cccc(F)c4)cn23)cc1,-2.63
5,Cc1ccc(NC(=O)Cn2c(=O)c3nnc(C(C)C)n3c3ccccc32)cc1C,-12.38
6,Cc1ccc(NC(=O)Cn2nc3ccc(SC4CCCCC4)nn3c2=O)cc1C,-21.19
7,Cc1ccc(-n2ccn3c(=O)n(Cc4c(F)cccc4Cl)nc3c2=O)cc1C,-16.44
8,COc1cccc(Sc2nc3ccccc3n3c(=O)n(CC(=O)Nc4ccc(C)cc4)nc23)c1,-30.42
9,Cc1cc(C)cc(Nc2nc(C)cc3nn(CC(=O)Nc4ccc(C)c(F)c4)c(=O)n23)c1,-10.1
10,Cc1ccc(-c2ccc3nnc(CCC(=O)NCc4cccc(Br)c4)n3n2)cc1,-54.18
11,Cc1ccc(NC(=O)Cn2nc3ccc(-c4ccc(Cl)cc4)nn3c2=O)cc1F,-2.55
12,CCC(C)NC(=O)c1ccc2c(=O)n(C3CC3)c3nn(CC(=O)NC(C)C)c(=O)n3c2c1 (stereo not given),-38.88
13,Cc1cc2nn(CC(=O)Nc3ccc4c(c3)OCCO4)c(=O)n2c(Nc2ccccc2C)n1,-3.99
14,Cc1ccc(-c2cc3c4nn(CC(=O)N5CCN(c6ccc(F)cc6)CC5)c(=O)n4ccn3n2)cc1C,-26.79
15,COc1cccc(-n2ccn3c(SCC(=O)c4c[nH]c5ccccc45)nnc3c2=O)c1,-9.55
16,O=c1n(Cc2cccc(C(F)(F)F)c2)nc2ccc(S(=O)(=O)N3CCCC3)cn12,-10.53
17,COc1ccc(NC(=O)Cn2c(=O)c3nnc(C(C)C)n3c3ccccc32)cc1Cl,-13.11
18,Cc1ccc(NC(=O)Cn2nc3c4cc(-c5ccc(C)c(C)c5)nn4ccn3c2=O)c(C)c1,-15.91
19,CCCCc1ccc(NC(=O)Cn2nc3ccc(C(=O)Nc4ccc(OC)cc4)cn3c2=O)cc1,-8.8
20,CSc1cccc(NC(=O)Cn2nc3c(Sc4ccccc4)nccn3c2=O)c1,-12.89
